# Screening data (PubChem)
# A selection: hits, their analogues and other compounds. The true share with any hit is near 2.2%.
# ADAM17 inh = inhibitors of human ADAM17; P78536; inhibition, % at 6.95 µM; AID 720648; recombinant ADAM17, EDANS/DABCYL FRET peptide cleavage; hit rate 0.83% among 370,000;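 active = inhibition above the mean of compounds lying between control limits plus 3 SD, set per campaign, cut at about 8.5% in these data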
# Target sequence (P78536 215-824 limits assumed): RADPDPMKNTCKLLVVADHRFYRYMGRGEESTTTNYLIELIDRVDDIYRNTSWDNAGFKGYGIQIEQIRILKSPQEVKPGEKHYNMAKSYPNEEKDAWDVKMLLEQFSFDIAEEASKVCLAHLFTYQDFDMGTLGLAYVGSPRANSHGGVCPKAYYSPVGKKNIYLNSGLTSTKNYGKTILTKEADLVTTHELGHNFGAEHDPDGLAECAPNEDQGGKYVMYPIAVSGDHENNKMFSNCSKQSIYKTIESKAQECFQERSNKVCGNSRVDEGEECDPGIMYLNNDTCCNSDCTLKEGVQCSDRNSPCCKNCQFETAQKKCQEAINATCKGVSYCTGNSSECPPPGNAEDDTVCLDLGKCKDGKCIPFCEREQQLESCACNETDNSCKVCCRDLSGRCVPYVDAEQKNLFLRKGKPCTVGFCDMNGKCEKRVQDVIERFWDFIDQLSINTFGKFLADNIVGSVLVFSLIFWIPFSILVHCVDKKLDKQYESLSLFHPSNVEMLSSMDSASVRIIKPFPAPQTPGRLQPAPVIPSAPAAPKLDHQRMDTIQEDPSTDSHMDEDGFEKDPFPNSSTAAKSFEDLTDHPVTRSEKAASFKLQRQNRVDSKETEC
# NPR1 activator = GC-A (human) enzyme activation | activation, % at 10 µM | P16066 | HEK293 GC-A cells, cGMP TR-FRET, EC30 ANP; 0% at EC30 ANP, 100% saturating ANP | AID 1671463 | hit rate 0.14% among 370,000; in the data active = activation above about 40%
# GC-B act = GC-B (human) receptor activation | HEK293-GC-B cells, CNP EC30, cGMP TR-FRET; 0% at EC30 CNP, 100% saturating CNP | AID 1920062 | activation, % at 10 µM | hit rate 0.11% among 370,000;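 active = activation at 10 µM reaching about 35% in either raw or pattern-adjusted values, limit read from the data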
# ADAM10 inh = inhibits human ADAM10; O14672; recombinant ADAM10, EDANS/DABCYL FRET peptide cleavage, 3 h; inhibition, % at 7 µM; hit rate 0.62% among 370,000;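 active = inhibition above a per-campaign cutoff equal to the mean of compounds falling between control-based bounds plus 3 SD, cut at about 20% in these data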
# proKLK7 act = activates the human kallikrein-7 zymogen. activation, % at 7 µM. purified proKLK7, EDANS-DABCYL substrate fluorescence; 100% is mature enzyme control, 0% vehicle. AID 652039. hit rate 0.9% among 370,000. P49862;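 active = activation above the mean of all tested compounds plus 3 SD, computed per campaign excluding outliers beyond control limits, cut at about 13% in these data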
# Numbers stand for hits; – = inactive; · = not tested or not shown.
SMILES,ADAM17 inh,NPR1 activator,GC-B act,ADAM10 inh,proKLK7 act
CC(C)(C)OC(=O)NCCCC[C@H](NC(=O)c1[nH]cnc1C(=O)Nc1ccc(CNC(=O)OC(C)(C)C)cc1)C(=O)OC(C)(C)C,–,–,–,–,–
CCCC(=O)NC(c1cccc([N+](=O)[O-])c1)c1ccc2cccnc2c1O (configuration not stated),–,–,–,26,–
Cn1c(=O)n(Cc2ccccc2)c(=O)c2c1nc1n2CCCN1CCc1ccccc1,–,–,43.2,–,–
C=CCSc1nc2c(c(=O)[nH]c(=O)n2C)n1Cc1ccc(C)cc1,–,–,37.7,–,–
COc1ccc(CN(C(=O)Cc2c[nH]c3ccccc23)C(C(=O)NC2CCCCC2)c2ccc(C)o2)cc1 (configuration not stated),12,–,–,26,–
Cc1ccc2nc(NC(=O)C3CCN(S(=O)(=O)c4cccs4)CC3)sc2c1,–,–,–,21.3,–
COC(=O)[C@]12C[C@H](CC(=O)NCc3cccs3)C(=O)N(CCC3=CCCCC3)C1=C[C@H](C(C)C)O[C@@H]2C1CC1,–,–,–,–,–
O=C(OCC(=O)N1CCCc2ccccc21)c1cc(Br)ccc1O,–,–,–,–,–
CCCc1nn(C)c2c(=O)[nH]c(-c3cc(S(=O)(=O)Nc4ccc(NC(C)=O)cc4)ccc3OCC)nc12,–,41.4,55.0,–,–
CCOc1ccc(N(CC(=O)Nc2c(C)n(C)n(-c3ccccc3)c2=O)S(=O)(=O)c2cccs2)cc1,–,–,–,–,–
Cc1ccc(C(=O)N2CCN(C(=O)C3CCCO3)CC2)cc1 (configuration not stated),–,–,–,–,–
CCN(CC)C(=O)CC[C@@H]1CC[C@]2(CCCN(Cc3cccc4ccccc34)C2)O1,–,–,–,–,–
O=C1Cc2ccccc2C(=O)N1Cc1cccc(Cl)c1,–,–,–,–,–
COc1cc(NC(=O)C2CCN(c3nnc(-n4cccc4)s3)CC2)cc(OC)c1,–,–,–,–,–
COc1ccccc1-c1coc2cc(O)cc(O)c2c1=O,–,–,–,–,–
CCOc1ccc(-n2c(SCC(=O)c3ccc4ccccc4c3)nnc2-c2ccc(OC)cc2)cc1,–,–,–,–,–
Cc1oc(-c2ccc(-c3ccccc3)cc2)nc1CN1CCN(CC(=O)N(C)C)CC1,–,–,–,–,–
COc1ccccc1NC(=S)N/N=C1\CC(C)(C)Oc2ccc(O)cc21,–,42.1,–,–,–
Cc1ccc(-n2nnc3c(=O)oc4ccccc4c32)cc1,–,–,39,–,–
CC(=O)N1CCN(C2c3cccc4cccc(c34)C2NS(=O)(=O)c2ccccc2)CC1 (configuration not stated),–,–,–,–,–
COc1ccc(COc2cc(-c3cccc(OC)c3)nc3ccc(NC(=O)c4cccnc4)cc23)cc1,–,52,57,–,–
Cc1cc(C(=O)O[C@H]2CCC[C@@]3(C(=O)N(Cc4ccccc4)c4ccccc43)[C@H]2NC(=O)CCc2ccccc2)no1,–,–,–,–,–
Cc1cc(C)n(CC(O)Cn2c3ccccc3c3ccccc32)c(=O)n1 (configuration not stated),–,–,–,–,–
COc1ccc(COc2cc(-c3cccc(OC)c3)nc3ccc(NC(=O)c4ccccc4)cc23)cc1,–,40,44,–,–
COCCN1C=C(C(=O)OC)C(c2ccc3c(c2)OCO3)C(C(=O)OC)=C1,–,–,–,–,–
SMILES,ADAM17 inh,NPR1 activator,GC-B act,ADAM10 inh,proKLK7 act
CCCn1c(NC(=O)c2ccccc2)nc(Cc2ccccc2)c1Cc1ccccc1,–,–,–,–,–
Cc1onc(-c2ccc(Cl)cc2)c1-c1ccn(S(=O)(=O)c2ccccc2Cl)n1,–,–,–,–,–
COc1ccc(C2NC(=O)c3sc4nc(C)c(C(C)=O)c(-c5ccc(Cl)cc5)c4c3N2)cc1 (configuration not stated),–,46.4,–,–,–
C=C(C)COc1ccc(-c2nc(N)ncc2-c2ccc(OC)c(OC)c2)c(O)c1,–,–,–,–,–
O=C(NN=C/C=C/c1ccco1)c1cc(-c2ccc(Cl)cc2)n[nH]1,–,–,–,–,–
CCOC(=O)N1CCN(CCC(=O)c2ccc(Cl)cc2)CC1,–,64.8,–,–,–
CSc1ccccc1OCc1cc(C(=O)N[C@H]2CCCCNC2=O)no1,–,62.1,–,–,–
CCOC(=O)c1cccc(NC(=O)CS(=O)(=O)Cc2nc(-c3cccc(OC)c3)oc2C)c1,–,–,37,–,–
C[C@H](NC(=O)c1[nH]cnc1C(=O)Nc1ccc(CNC(=O)OC(C)(C)C)cc1)C(=O)OC(C)(C)C,11,–,–,22,–
Cc1ccc(C)c(NS(=O)(=O)c2cc(C(=O)NCCSC3CCCCC3)ccc2C)c1,15.5,–,–,33.6,–
Clc1ccc(-c2nc(-c3ccncc3)no2)c(Cl)c1,–,46.1,–,–,–
CO/N=C/c1ccc(N2CCN(C(=O)c3ccc(Cl)cc3Cl)CC2)c([N+](=O)[O-])c1,–,–,–,20,–
O=C(c1cccc(I)c1)N1CCC(Oc2cccnc2)CC1,–,–,–,–,–
CC(C)Nc1nc(Cl)nc(N(C#N)CN2C(=O)c3ccccc3C2=O)n1,–,47.7,48.4,–,–
CCOc1ccc(S(=O)(=O)Nc2cc(NS(=O)(=O)c3ccc(OCC)cc3)cc(C(=O)O)c2)cc1,–,–,–,–,–
COc1cc(-c2nnc(SCC(=O)N3C(C)CCCC3C)o2)cc(OC)c1OC (configuration not stated),–,–,–,–,–
O=S1(=O)CCN2C=C(Br)C=C(Br)C2=N1,–,–,–,–,–
CCOC(=O)N1CCN(C(=O)C[C@H]2C[C@@]3(C(=O)OC)C(=C[C@H](C(C)C)O[C@@H]3C3CC3)N(Cc3cccc4ccccc34)C2=O)CC1,–,–,–,–,–
Cc1nc2ccc(S(=O)(=O)NCC(=O)NCc3ccccc3Cl)cc2s1,–,–,–,–,–
COc1cc(-c2cc(NC(C)=O)c3ncc(-c4ccc(C(C)=O)cc4)n3c2)cc(OC)c1OC,–,46.5,46.2,–,–
COc1ccc(-c2cc(C(=O)NN=Cc3ccc(C)s3)[nH]n2)cc1,–,–,–,–,–
COC(=O)c1ccc(Cn2cnc3c(sc4nc(N5CCOCC5)c5c(c43)CCCC5)c2=O)o1,–,41.0,48.6,–,–
COc1ccc(/C=N/n2c(C)nnc2C)c(OC)c1,–,–,–,–,–
O=[N+]([O-])c1cc(Cl)ccc1-c1nc(-c2ccncc2)no1,–,45.7,–,–,–
COc1ccc(-c2nc3ccccc3n2Cc2ccccc2)cc1,–,–,38.9,–,–
